Measurements reported in PubChem BioAssay (NCI).
This is part of a sample that, as a whole, favours compounds with a hit. Of some 83,000 tested, about 20% had one in any assay.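 How to read the values: 0–100, growth inhibition (40 = 60% inhibited); 0, no net growth; -100 to 0, cell death (-40 = 40% of starting cells died; -100 = all dead).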 The source made the active and inactive calls. Rule for the calls: active = growth percent below 10; inactive = the rest.

Experiments:
Experiment in all cases: NCI-60 one-dose screen, 48 h (100 = growth as untreated, 0 = no growth, -100 = all killed)
Conditions in all cases: 10 µM unless noted
SK-MEL-2 melanoma = tested on: SK-MEL-2 melanoma
EKVX NSCLC = tested on: EKVX NSCLC
SN12C renal = tested on: SN12C renal
UO-31 renal = tested on: UO-31 renal
TK-10 renal = tested on: TK-10 renal
ACHN renal = tested on: ACHN renal
CAKI-1 renal = tested on: CAKI-1 renal
A498 renal = tested on: A498 renal
CCRF-CEM leukemia = tested on: CCRF-CEM leukemia
MOLT-4 leukemia = tested on: MOLT-4 leukemia

Measured: growth

NNc1nnc2nc(Nc3ccccc3)nc(Nc3ccc(S(N)(=O)=O)cc3)n12
inactive: SK-MEL-2 melanoma 111% | EKVX NSCLC 99.4% | SN12C renal 98.8% | UO-31 renal 82.2% | TK-10 renal 106% | ACHN renal 106% | CAKI-1 renal 94.5% | A498 renal 102% | CCRF-CEM leukemia 92.5% | MOLT-4 leukemia 105%

Cn1c(SCC(=O)c2ccc(Br)cc2)nc2ccccc2c1=O
inactive: SK-MEL-2 melanoma 102% | EKVX NSCLC 82.2% | SN12C renal 96.6% | UO-31 renal 75.9% | TK-10 renal 117% | ACHN renal 96.1% | CAKI-1 renal 85.4% | A498 renal 92.7% | CCRF-CEM leukemia 91.9%

CC(=O)/C(N=Nc1ccc2oc(=O)ccc2c1)=C(\C)O
active: SK-MEL-2 melanoma 0.338%
inactive: EKVX NSCLC 30.8% | SN12C renal 35.6% | UO-31 renal 15.4% | TK-10 renal 23.8% | ACHN renal 18.2% | CAKI-1 renal 33.3% | A498 renal 29.8% | CCRF-CEM leukemia 13.1%

Cc1ccc(Nc2nc(SC(C)C)nc(-c3ccccc3)c2C#N)cc1
inactive: SK-MEL-2 melanoma 112% | EKVX NSCLC 81.7% | SN12C renal 95.8% | UO-31 renal 88.4% | TK-10 renal 82.1% | ACHN renal 88.4% | CAKI-1 renal 75.8% | A498 renal 62.3% | CCRF-CEM leukemia 81.7%

CN1CCC[C@]2(C)[C@H]3CC[C@@H]4[C@@H]5[C@H]6OC[C@@]5(CCC6(C)C)CC[C@@]4(C)[C@]3(C)CC[C@H]2C1(C)C
inactive: SK-MEL-2 melanoma 108% | EKVX NSCLC 99.6% | SN12C renal 88.9% | UO-31 renal 91.5% | TK-10 renal 108% | ACHN renal 86.9% | CAKI-1 renal 10.4% | A498 renal 90.1% | CCRF-CEM leukemia 66.4%

COc1ccc2sc(NC(=O)CCCCCCNC(=O)C(O)(O)C(F)(F)F)nc2c1
inactive: EKVX NSCLC 23.3% | SN12C renal 10.5% | CCRF-CEM leukemia 24.6%
active: SK-MEL-2 melanoma -17.5% | UO-31 renal -13.7% | TK-10 renal -12.4% | ACHN renal -26.8% | CAKI-1 renal -16.3% | A498 renal -35.2%

NC(=S)n1c(=O)n(-c2cccc(C(F)(F)F)c2)c(=O)c2cc(-c3ccc(F)cc3F)ccc21
active: SK-MEL-2 melanoma -29.1% | EKVX NSCLC 5.19% | SN12C renal -3.03% | UO-31 renal 6.1% | TK-10 renal 7.56% | ACHN renal -0.456% | CAKI-1 renal -13.5% | A498 renal -18.8%
inactive: CCRF-CEM leukemia 18%

Nc1cc(C(=O)N/N=C\c2ccc(OC(F)F)c(OC3CCCC3)c2)nn1CC(O)c1ccccc1 (stereo unspecified)
inactive: SK-MEL-2 melanoma 101% | EKVX NSCLC 104% | SN12C renal 105% | UO-31 renal 76.5% | TK-10 renal 112% | ACHN renal 105% | CAKI-1 renal 81.9% | A498 renal 100% | CCRF-CEM leukemia 92.3%

COc1ccc2[nH]cc(-c3nn4cc(-c5ccncc5)nc4s3)c2c1
inactive: SK-MEL-2 melanoma 101% | EKVX NSCLC 55.4% | SN12C renal 83.5% | UO-31 renal 23.3% | TK-10 renal 109% | ACHN renal 57.5% | CAKI-1 renal 56.9% | A498 renal 68.9% | CCRF-CEM leukemia 37.9%

O=C(/C=C/c1cccc(F)c1)c1cccc(OCCCOc2cccc(C(=O)/C=C/c3cccc(F)c3)c2)c1
inactive: SK-MEL-2 melanoma 97.3% | EKVX NSCLC 47.2% | SN12C renal 82% | UO-31 renal 37.6% | TK-10 renal 114% | ACHN renal 89.4% | CAKI-1 renal 90.4% | A498 renal 90.8% | CCRF-CEM leukemia 36.8% | MOLT-4 leukemia 56.3%

CN1CCN(Cc2ccc(NC(=O)c3cncc(C#Cc4cnc5ccc(N)nn45)c3)cc2C(F)(F)F)CC1
active: SK-MEL-2 melanoma -27.9%
inactive: EKVX NSCLC 37.1% | SN12C renal 15.7% | UO-31 renal 96.3% | TK-10 renal 40.4% | ACHN renal 27.7% | CAKI-1 renal 13.8% | A498 renal 67% | CCRF-CEM leukemia 11.8%

N#CC1=C2NCCCNc3oc(nc3C#N)Cc3ccccc3CC(=N1)O2
inactive: SK-MEL-2 melanoma 93.9% | EKVX NSCLC 99.5% | SN12C renal 105% | UO-31 renal 72.9% | TK-10 renal 106% | ACHN renal 87.4% | CAKI-1 renal 77.3% | A498 renal 95.5% | CCRF-CEM leukemia 30.4%

Cn1cc(C2=C(c3coc4cc(Br)ccc34)C(=O)NC2=O)c2ccccc21
inactive: SK-MEL-2 melanoma 96.5% | EKVX NSCLC 67% | SN12C renal 95.7% | UO-31 renal 52.5% | TK-10 renal 101% | ACHN renal 88.2% | CAKI-1 renal 50.5% | A498 renal 79.8% | CCRF-CEM leukemia 62.5% | MOLT-4 leukemia 52.9%

O=S(=O)(NCCCNc1nccc(-c2[nH]c(-c3ccccc3)nc2-c2ccc(F)c(O)c2)n1)c1cccc(F)c1
inactive: SK-MEL-2 melanoma 39.2% | EKVX NSCLC 99.8% | SN12C renal 99.1% | UO-31 renal 139% | TK-10 renal 134% | ACHN renal 93.2% | CAKI-1 renal 95.5% | A498 renal 93.5% | CCRF-CEM leukemia 37%

O=C1Nc2cc(Cl)ccc2/C1=C\c1ccc(OCc2ccccc2)cc1
inactive: SK-MEL-2 melanoma 111% | EKVX NSCLC 100% | SN12C renal 96% | UO-31 renal 76.2% | TK-10 renal 154% | ACHN renal 94.8% | CAKI-1 renal 89.3% | A498 renal 93% | CCRF-CEM leukemia 102% | MOLT-4 leukemia 99.1%

CC(C)(C)OC(=O)Nc1ccc(-c2cccc(Oc3ccc4nnc(Cl)n4n3)c2)cc1
inactive: SK-MEL-2 melanoma 65.8% | EKVX NSCLC 86.7% | SN12C renal 78.7% | UO-31 renal 67.6% | TK-10 renal 71.1% | ACHN renal 88% | CAKI-1 renal 83.6% | A498 renal 70.1% | CCRF-CEM leukemia 60.4% | MOLT-4 leukemia 46.3%

CN1CCN(c2ccc(Nc3nc(NCCNS(=O)(=O)c4ccc5ccccc5c4)c4sccc4n3)cc2)CC1
inactive: SK-MEL-2 melanoma 103% | EKVX NSCLC 86.2% | SN12C renal 79.6% | UO-31 renal 68.9% | TK-10 renal 127% | ACHN renal 86.8% | CAKI-1 renal 69.5% | A498 renal 86.9% | CCRF-CEM leukemia 41.9% | MOLT-4 leukemia 41.6%

O=C1Nc2ccc(F)cc2/C1=C\C(=O)c1ccc(NS(=O)(=O)c2ccccc2)cc1
active: CCRF-CEM leukemia 8.68%
inactive: SK-MEL-2 melanoma 115% | EKVX NSCLC 82.8% | SN12C renal 87.2% | UO-31 renal 70% | TK-10 renal 130% | ACHN renal 74.6% | CAKI-1 renal 72.9% | A498 renal 115% | MOLT-4 leukemia 40.7%

CC1=C(C)C(=O)C(Nc2cccc(C(F)(F)F)c2)=C(Br)C1=O
active: CCRF-CEM leukemia -0.578%
inactive: SK-MEL-2 melanoma 104% | EKVX NSCLC 72.9% | SN12C renal 97.1% | UO-31 renal 79.1% | TK-10 renal 157% | ACHN renal 72.3% | CAKI-1 renal 94.3% | A498 renal 86.4%

Cc1csc(/N=C(N)/N=C(\N)c2cccc(C#N)c2)n1
inactive: SK-MEL-2 melanoma 47.8% | EKVX NSCLC 82.8% | SN12C renal 92.3% | UO-31 renal 76.3% | TK-10 renal 168% | ACHN renal 84.9% | CAKI-1 renal 53.9% | A498 renal 69.4% | CCRF-CEM leukemia 82.7% | MOLT-4 leukemia 85.6%

COc1ccccc1/C=C/C(=O)c1nnn(-c2ccc(F)cc2)c1C
inactive: SK-MEL-2 melanoma 93.2% | EKVX NSCLC 69.3% | SN12C renal 68.5% | UO-31 renal 38.1% | TK-10 renal 110% | ACHN renal 46.1% | CAKI-1 renal 38.5% | A498 renal 66.8% | CCRF-CEM leukemia 14%

Cn1ncc2ncc(-c3ccc4ncc(C#N)c(N5CCc6cc(F)c(Cl)cc65)c4c3)cc21
active: UO-31 renal 3.14% | A498 renal 2.55%
inactive: SK-MEL-2 melanoma 47.6% | EKVX NSCLC 11.3% | SN12C renal 30.3% | TK-10 renal 63.2% | ACHN renal 17% | CAKI-1 renal 13.6% | CCRF-CEM leukemia 28.4%

CC[C@]12C=CCN3CC[C@]4(C(=C(C(=O)OC)C1)Nc1cc5c(cc14)[C@@H]1[C@H](O5)[C@@H](O)[C@@]4(CC)CC(C(=O)OC)=C5Nc6cc(O)ccc6[C@@]56CCN1C46)C32 (stereo partly specified)
inactive: SK-MEL-2 melanoma 16.1% | EKVX NSCLC 16.3% | SN12C renal 13.8%
active: UO-31 renal 4.9% | TK-10 renal -9.16% | ACHN renal -14.3% | CAKI-1 renal -7.67% | A498 renal -71.8% | CCRF-CEM leukemia 6.81%

O=C(/C=C/C=C/c1csc(Br)n1)NO
inactive: SK-MEL-2 melanoma 109% | EKVX NSCLC 102% | SN12C renal 95.1% | UO-31 renal 71.9% | TK-10 renal 86.6% | ACHN renal 92.6% | CAKI-1 renal 83.9% | A498 renal 92.8% | CCRF-CEM leukemia 43.1%

NS(=O)(=O)c1nnc(/N=C/c2c(O)[nH]c3ccccc23)s1
inactive: SK-MEL-2 melanoma 114% | EKVX NSCLC 84.2% | SN12C renal 101% | UO-31 renal 72.5% | TK-10 renal 142% | ACHN renal 93.7% | CAKI-1 renal 86.5% | A498 renal 107% | CCRF-CEM leukemia 106%

CN1CCN(c2ccc(Nc3nc(NCCCNS(=O)(=O)c4ccc(C(F)(F)F)cc4)c4sccc4n3)cc2)CC1
active: SK-MEL-2 melanoma -91% | EKVX NSCLC 0.826% | SN12C renal -60.2% | UO-31 renal -85% | TK-10 renal -34.4% | ACHN renal -74.3% | CAKI-1 renal -76.9% | A498 renal -87% | CCRF-CEM leukemia 6.25% | MOLT-4 leukemia 0.188%

C1=CC(c2nn3c(-c4ccccc4)nnc3s2)=Cc2ccccc2O1
inactive: SK-MEL-2 melanoma 74.7% | EKVX NSCLC 88.5% | SN12C renal 78.9% | UO-31 renal 53.4% | TK-10 renal 116% | ACHN renal 76.7% | CAKI-1 renal 47.6% | A498 renal 67.5% | CCRF-CEM leukemia 27.9%

FC(F)(F)c1cc(Br)cc(-c2cc(-c3ccc4c(c3)OCCO4)[nH]n2)c1
inactive: SK-MEL-2 melanoma 77.4% | EKVX NSCLC 52.4% | SN12C renal 44.7% | UO-31 renal 51.3% | TK-10 renal 121% | ACHN renal 28.9% | CAKI-1 renal 33.3% | A498 renal 11.6% | CCRF-CEM leukemia 14.9%
